# Screening data from PubChem.
# The list is not random: actives were taken first. Their share in the collection is about 1.8%.
# PME-1 inh: PME-1 (human) inhibition | Q9Y570 | recombinant PME-1, FP-Rh probe fluorescence polarization | inhibition, % at 5.9 µM | hit rate 0.53% among 320,000;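 active means inhibition above the campaign mean of all compounds plus 3 SD, cut at about 26% in these data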;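 further: competitive labeling of PME-1 active site by serine hydrolase directed probe; 0% = PME-1 with DMSO and 100% = wells lacking PME-1 enzyme; inhibitors block probe labeling so polarization falls and inhibition rises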
# GSTO1 counter: blocks human GSTO1 in RBBP9 counter-screen. P78417. recombinant GSTO1, activity-based probe fluorescence polarization. inhibition, % at 5.96 µM. hit rate 1.1% among 300,000;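 active means inhibition above the campaign mean inhibition plus 3 SD, cut at about 35% in these data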;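 further: 0% = GSTO1-1 with DMSO and 100% = wells lacking GSTO1-1 enzyme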
# Fam108B inh: counter-screen for RBBP9 inhibitors: inhibitors of mouse Fam108B; recombinant Fam108B, FP-Rh probe fluorescence polarization; inhibition, % at 9.51 µM; hit rate 0.33% among 300,000; AID 1947;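 active means inhibition above the screen mean inhibition plus 3 SD, computed separately per campaign, cut at about 18% in these data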;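 further: inhibitors lower polarization as less probe binds the enzyme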
# LYPLA2 counter: counter-screen for PME1 inhibitors: inhibitors of human LYPLA2. AID 2177. hit rate 0.38% among 320,000. O95372. recombinant LYPLA2, FP-Rh probe fluorescence polarization. inhibition, % at 5.9 µM;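 active means inhibition above the screen-wide mean plus 3 SD, limit set per campaign, cut at about 26% in these data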;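 further: 0% = LYPLA2 with DMSO and 100% = wells lacking LYPLA2 enzyme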
# PAD4 inh: PAD4 (human) enzyme inhibition | recombinant PAD4, RCA probe fluorescence polarization | inhibition, % at 6.36 µM | Q9UM07 | hit rate 0.41% among 330,000;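 active means percent inhibition above a cutoff equal to the mean of all tested compounds plus 3 SD, cut at about 15% in these data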;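 further: 0% = PAD4 with RCA probe and DMSO and 100% = probe without PAD4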
# Target sequence (Q9UM07 whole entry, looked up): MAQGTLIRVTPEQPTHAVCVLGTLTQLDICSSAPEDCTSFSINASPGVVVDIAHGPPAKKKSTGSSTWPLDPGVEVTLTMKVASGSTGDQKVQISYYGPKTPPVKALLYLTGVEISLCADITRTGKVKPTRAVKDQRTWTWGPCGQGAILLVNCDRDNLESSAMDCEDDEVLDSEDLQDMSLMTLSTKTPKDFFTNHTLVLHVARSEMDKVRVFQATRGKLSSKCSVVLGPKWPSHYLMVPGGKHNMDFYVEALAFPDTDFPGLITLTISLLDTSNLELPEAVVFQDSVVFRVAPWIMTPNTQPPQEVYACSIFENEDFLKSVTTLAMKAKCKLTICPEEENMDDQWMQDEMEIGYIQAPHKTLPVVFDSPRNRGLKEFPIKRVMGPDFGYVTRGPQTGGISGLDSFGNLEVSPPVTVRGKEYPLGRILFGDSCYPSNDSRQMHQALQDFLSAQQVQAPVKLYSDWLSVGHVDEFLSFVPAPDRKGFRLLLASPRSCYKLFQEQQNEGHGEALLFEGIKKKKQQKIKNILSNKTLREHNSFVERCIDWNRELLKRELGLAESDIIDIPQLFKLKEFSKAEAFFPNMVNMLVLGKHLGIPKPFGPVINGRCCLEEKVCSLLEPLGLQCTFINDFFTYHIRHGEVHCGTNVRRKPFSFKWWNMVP
# LYPLA1 counter: counter-screen for PME1 inhibitors: inhibitors of human LYPLA1. inhibition, % at 5.9 µM. hit rate 0.16% among 320,000. recombinant LYPLA1, FP-Rh probe fluorescence polarization. O75608;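 active means inhibition above the mean of all tested compounds plus 3 SD, set per campaign, cut at about 14% in these data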;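 further: inhibitors block serine hydrolase probe labeling of LYPLA1 so polarization falls; 0% = enzyme with DMSO and 100% = wells lacking LYPLA1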
# Fam108b confirm: confirmation of mouse Fam108b serine hydrolase inhibitors | shares compounds with Fam108B inh | recombinant Fam108b, FP-Rh probe fluorescence polarization | inhibition, % at 9.51 µM | hit rate 44% among 930;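 active means inhibition above a limit from the primary screen, the mean over all compounds plus 3 SD, cut at about 19% in these data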;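 further: 0% = median of active Fam108b wells and 100% = catalytically dead S170A mutant; inhibitors free the probe so polarization falls as inhibition rises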
# Fam108b inh: inhibits mouse Fam108b in gel-based ABPP | shares compounds with Fam108B inh | AID 588649 | recombinant Fam108b, fluorophosphonate probe | inhibition, % at 20 µM | hit rate 44% among 260; in the data active means inhibition above about 40%
# GSTO1 inh conf: confirmation of human GSTO1 inhibitors; inhibition, % at 5.96 µM; hit rate 54% among 2,400; shares compounds with GSTO1 counter; recombinant GSTO1, probe fluorescence polarization;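 active means inhibition above the primary screen's cutoff, its mean inhibition plus 3 SD, cut at about 35% in these data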;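 further: loss of polarization as inhibitors block binding of rhodamine sulfonate ester activity probe; 0% = GSTO1 with DMSO and 100% = wells lacking GSTO1 enzyme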
# GSTO1 ABPP inh: inhibitors of recombinant human GSTO1; inhibition, % at 1 µM; gel ABPP SE-Rh probe fluorescence; hit rate 30% among 130; shares compounds with GSTO1 counter;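 active means inhibition of the enzyme GSTO1 above about 75%, limit read from the data; inactive means inhibition below that limit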
# PAD4 confirm: confirmation of human PAD4 inhibitors; hit rate 28% among 1,200; AID 488796; inhibition, % at 6.36 µM; recombinant PAD4, RCA probe fluorescence polarization; shares compounds with PAD4 inh;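 active means mean inhibition across replicates above the hit cutoff set by the earlier primary screen, cut at about 15% in these data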;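 further: inhibitors block active-site labeling by the probe so polarization falls; 0% = PAD4 with probe and DMSO and 100% = probe without PAD4 enzyme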
# * marks the source's active call; other numbers are inactive results; · = no result given.
SMILES,PME-1 inh,GSTO1 counter,Fam108B inh,LYPLA2 counter,PAD4 inh,LYPLA1 counter,GSTO1 inh conf,others
NS(=O)(=O)c1ccc(NC2=CC(=O)C(=O)c3ccccc32)cc1,9,84*,20*,2,28*,2,88*,Fam108b confirm=32*;Fam108b inh=0;PAD4 confirm=62*
COc1ccc(-c2ccc(=O)n(Cc3ccccc3)n2)cc1,2,6,0,1,-2,0,·,
Cc1cc(C)c(C)c(S(=O)(=O)N2CCN(C(=O)CNC(=O)c3ccco3)CC2)c1C,2,·,·,8,-1,4,·,
COC(=O)CCCC1=CC2=C(c3ccccc3)C(=O)C(C)(OC(=O)C3CCCC3)C(=O)C2=CN1CC(C)C (configuration not stated),6,52*,3,4,-16,-2,6,
Cc1ccc(S(=O)(=O)N(CC2CO2)c2ccccc2[N+](=O)[O-])cc1 (configuration not stated),1,78*,-4,-9,-4,6,93*,GSTO1 ABPP inh=28
CCc1ccc(S(=O)(=O)/N=C2\C=C(Nc3ccc(O)cc3)C(=O)c3ccccc32)cc1,40*,87*,20*,4,52*,-12,87*,Fam108b confirm=17;PAD4 confirm=50*
CC(=O)N(c1ccc2oc(=O)sc2c1)S(=O)(=O)c1cccs1,-5,27,3,3,12,1,·,
O=C(COc1ccc(-c2nnco2)cc1)Nc1ccc(C(F)(F)F)cc1,-4,-3,-1,-7,0,-3,·,
Nc1nc(-c2cccs2)cs1,1,67*,-2,-1,19*,-1,13,PAD4 confirm=5
CC1=NN(c2ccc(C)cc2C)C(=O)C1C(c1ccccc1O)C1C(=O)N(c2ccc(C)cc2C)N=C1C (configuration not stated),0,56*,-2,5,45*,-1,10,PAD4 confirm=-16
C/C(=N\NS(=O)(=O)c1ccc(Cl)c([N+](=O)[O-])c1)c1ccc(C)o1,4,49*,5,7,2,1,27,
CC1CCC2(CC1)NC(=O)N(CC(=O)Nc1cccc(S(=O)(=O)N3CCCC3)c1)C2=O (configuration not stated),5,·,·,-4,1,-1,·,
CCOc1ccc(/C=N/Nc2ccccc2)cc1,1,41*,-1,7,0,3,16,
Cc1cccc(OC(C)C(=O)NC2CCS(=O)(=O)C2)c1C (configuration not stated),-6,1,1,3,-1,3,·,
O=C(COC(=O)Cc1c(F)cccc1Cl)NC1CCS(=O)(=O)C1 (configuration not stated),1,4,-1,-3,5,-1,·,
O=C1C(Cl)=C(N2CCN(c3ccccc3[N+](=O)[O-])CC2)C(=O)c2ccccc21,25,82*,30*,16,29*,1,88*,Fam108b confirm=32*;Fam108b inh=5;PAD4 confirm=8
CCCNC1=C(N(C(C)=O)c2cccc(F)c2)C(=O)c2ccccc2C1=O,-1,55*,6,0,18*,-1,41*,PAD4 confirm=-5
COc1ccc(-c2cc(C(=O)OC(C)C(=O)Nc3c(C)n(C)n(-c4ccccc4)c3=O)c3ccccc3n2)cc1 (configuration not stated),-5,0,-3,12,-2,0,·,
COc1cc2c(cc1OC)C(C1C(=O)CCCC1=O)N(C(=O)CCl)CC2 (configuration not stated),6,28,1,1,-4,-1,·,
COc1ccccc1C(=O)COC(=O)c1cccc(-n2cnnn2)c1,1,·,·,7,-5,3,·,
CCN(CC)S(=O)(=O)c1cc(NC(=O)Cn2ncc(Cl)c(Cl)c2=O)ccc1C,-6,4,-7,-6,-11,-4,·,
NNC(=O)c1nnn(-c2nonc2N)c1-c1cccs1,3,3,2,5,0,4,·,
CN(C)c1ccc(N/C=C/C(=O)c2ccco2)cc1,1,61*,0,-1,23*,-5,7,PAD4 confirm=-2
CC1Cc2cc(/C(O)=C3/C(=O)C(=O)N(CCCN4CCOCC4)C3c3ccc(C(C)C)cc3)ccc2O1 (configuration not stated),5,2,2,1,-3,0,·,
Cc1ccc(C(=O)Nc2nc(-c3ccccn3)cs2)s1,-4,·,·,-7,2,-3,·,
SMILES,PME-1 inh,GSTO1 counter,Fam108B inh,LYPLA2 counter,PAD4 inh,LYPLA1 counter,GSTO1 inh conf,others
CCN(CC)CCN(Cc1cc2ccc(C)cc2[nH]c1=O)C(=O)Nc1ccc(Cl)cc1,-50,0,-1,-10,-3,-2,·,
COc1ccc(-c2cc(C(=O)Nc3c(C)nn(Cc4ccccc4)c3C)no2)cc1,-2,3,-3,7,3,0,·,
O=C(CSc1ccc2nnc(CCNC(=O)c3ccccc3)n2n1)NC1CCCC1,3,-1,5,3,-5,1,·,
N#Cc1c(NC(=O)c2ccc(Br)o2)n(-c2ccccc2)c2nc3ccccc3nc12,17,74*,33*,1,36*,0,85*,Fam108b confirm=34*;Fam108b inh=0;PAD4 confirm=20*
CCCn1nc([N+](=O)[O-])c(C(C#N)c2nc3ccccc3s2)c(Cl)c1=O (configuration not stated),36*,66*,31*,17,19*,-1,44*,Fam108b confirm=31*;Fam108b inh=0;PAD4 confirm=23*
CCOc1cccc(=O)c2c(C)n(-c3ccc(C(=O)O)cc3)c(C)c12,-15,24,13,1,7,8,·,
Cc1[nH]n(-c2ccccc2)c(=O)c1N=Nc1ccccc1C(=O)O,17,41*,9,2,1,-2,11,
CC(=O)C1=C(c2ccccc2)NC(=S)NC1c1ccc(O)c(O)c1 (configuration not stated),4,45*,-2,4,0,0,7,
CC(=O)n1cc(N(C(=O)CCl)c2ccc(Cl)cc2)c2ccccc21,-4,82*,-2,2,20*,-2,84*,GSTO1 ABPP inh=82*;PAD4 confirm=51*
CC1(C)N([O-])c2cc([N+](=O)[O-])ccc2[N+]1=O,23,82*,15,-1,30*,0,42*,PAD4 confirm=15*
O=C1C=C(O)c2cccc(O)c2C1=O,14,43*,3,9,16*,0,40*,PAD4 confirm=4
Cc1cc(C)c(S(=O)(=O)N2CCN(C(=O)C(C)Cn3cncn3)CC2)c(C)c1 (configuration not stated),-6,2,-1,3,2,2,·,
O=C(Nc1ccc[n+](CC(=O)c2cccc3ccccc23)c1)c1ccccc1,3,1,-5,2,-3,-3,·,
CN(C)C(=O)c1cc(C(=O)c2ccccc2)c[nH]1,-2,67*,3,1,2,2,2,
O=C(CSc1nnc(-c2ccco2)c(-c2ccco2)n1)Nc1ccccc1,5,42*,15,2,-5,-3,30,
C[C@H](NS(=O)(=O)c1ccccc1)C(=O)OCC(=O)NC(=O)Nc1ccc2c(c1)OCCO2,6,9,-5,0,-4,-3,·,
Cc1cccc(CN2CCN(C(=O)CCl)CC2)c1,7,96*,3,1,-2,-3,99*,GSTO1 ABPP inh=61
